# Laboratory results taken from paper PMC7862700, “An all-to-all approach to the identification of sequence-specific readers for epigenetic DNA modifications on cytosine”.
# Experiments:
# Test in all cases: DAPPL (digital affinity profiling via proximity ligation, sequencing); 10 mM Tris-HCl pH 7.5, 50 mM NaCl, 1 mM DTT, 4% glycerol, room temperature, 30 min; GST-TFs on glutathione beads, 16-mer random dsDNA library, 0.1% formaldehyde crosslink after washing; high values mean tight binding
# FLI1 = target: T1, FLI1 (Homo sapiens, UniProt Q01543 1-452); settings: protein: recombinant; tags: N-terminal GST; dsDNA, one strand shown
# T1 sequence: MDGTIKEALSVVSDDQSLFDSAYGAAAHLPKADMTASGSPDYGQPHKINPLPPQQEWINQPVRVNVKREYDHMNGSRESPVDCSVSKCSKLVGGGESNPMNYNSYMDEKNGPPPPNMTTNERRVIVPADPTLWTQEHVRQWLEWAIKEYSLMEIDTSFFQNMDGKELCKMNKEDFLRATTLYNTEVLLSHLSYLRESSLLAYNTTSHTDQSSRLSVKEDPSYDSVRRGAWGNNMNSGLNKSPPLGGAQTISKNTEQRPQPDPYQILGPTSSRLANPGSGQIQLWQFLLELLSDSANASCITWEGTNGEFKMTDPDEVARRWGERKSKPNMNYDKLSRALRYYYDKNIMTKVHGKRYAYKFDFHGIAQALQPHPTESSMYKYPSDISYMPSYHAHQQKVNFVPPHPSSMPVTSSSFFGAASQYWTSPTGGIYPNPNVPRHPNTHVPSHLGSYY
# Summary of the method: (§1)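 Human transcription factors were made in yeast as GST fusions, captured on glutathione beads and barcoded with DNA. With a tag-only sample included, the pool was incubated with 200 nmole of a random double-stranded 16-mer DNA library in Tris/NaCl/DTT/glycerol buffer at room temperature for 30 min, then crosslinked with 0.1% formaldehyde after washing, ligated by proximity, amplified and sequenced. For binding signal, each hexamer's read frequency for a factor is divided by its frequency for the tag-only sample.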
# GABPA = target: T2, GABPA (Homo sapiens, UniProt Q06546 1-454); settings: protein: recombinant; tags: N-terminal GST; dsDNA, one strand shown
# T2 sequence: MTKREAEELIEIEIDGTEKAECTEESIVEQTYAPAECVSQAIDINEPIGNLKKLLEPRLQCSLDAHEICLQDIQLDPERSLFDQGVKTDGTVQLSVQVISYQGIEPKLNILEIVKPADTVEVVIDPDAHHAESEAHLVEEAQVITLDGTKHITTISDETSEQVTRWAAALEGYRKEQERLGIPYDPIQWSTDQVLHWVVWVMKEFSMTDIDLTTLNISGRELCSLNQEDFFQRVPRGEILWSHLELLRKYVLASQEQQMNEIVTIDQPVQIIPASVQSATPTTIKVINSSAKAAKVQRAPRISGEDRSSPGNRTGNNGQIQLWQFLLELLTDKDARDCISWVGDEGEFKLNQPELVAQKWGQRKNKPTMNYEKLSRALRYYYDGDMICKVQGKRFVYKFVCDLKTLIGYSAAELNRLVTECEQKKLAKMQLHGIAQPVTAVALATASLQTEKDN
# Summary of the method: as §1
# ELF1 = ELF1 (Homo sapiens, UniProt P32519 1-619); settings: protein: recombinant; tags: N-terminal GST; dsDNA, one strand shown
# Summary of the method: as §1
# SPIB = SPIB (Homo sapiens, UniProt Q01892 1-262); settings: protein: recombinant; tags: N-terminal GST; dsDNA, one strand shown
# Summary of the method: as §1
# ELK3 = target: T3, ELK3 (Homo sapiens, UniProt P41970 1-407); settings: protein: recombinant; tags: N-terminal GST; dsDNA, one strand shown
# T3 sequence: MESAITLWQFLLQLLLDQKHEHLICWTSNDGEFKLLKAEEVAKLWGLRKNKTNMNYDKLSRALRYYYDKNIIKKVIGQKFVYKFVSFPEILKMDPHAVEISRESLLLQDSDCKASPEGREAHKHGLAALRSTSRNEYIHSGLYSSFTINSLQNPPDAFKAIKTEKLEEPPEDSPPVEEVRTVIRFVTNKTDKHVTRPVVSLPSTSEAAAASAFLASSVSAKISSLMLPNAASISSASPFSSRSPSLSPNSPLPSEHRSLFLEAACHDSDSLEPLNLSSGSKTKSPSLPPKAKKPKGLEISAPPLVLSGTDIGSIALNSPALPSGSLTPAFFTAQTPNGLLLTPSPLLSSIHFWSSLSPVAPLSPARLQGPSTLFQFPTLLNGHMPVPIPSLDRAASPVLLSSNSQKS
# Summary of the method: as §1
# ELK4 = target: T4, ELK4 (Homo sapiens, UniProt P28324-2 1-405); settings: protein: recombinant; tags: N-terminal GST; dsDNA, one strand shown
# T4 sequence: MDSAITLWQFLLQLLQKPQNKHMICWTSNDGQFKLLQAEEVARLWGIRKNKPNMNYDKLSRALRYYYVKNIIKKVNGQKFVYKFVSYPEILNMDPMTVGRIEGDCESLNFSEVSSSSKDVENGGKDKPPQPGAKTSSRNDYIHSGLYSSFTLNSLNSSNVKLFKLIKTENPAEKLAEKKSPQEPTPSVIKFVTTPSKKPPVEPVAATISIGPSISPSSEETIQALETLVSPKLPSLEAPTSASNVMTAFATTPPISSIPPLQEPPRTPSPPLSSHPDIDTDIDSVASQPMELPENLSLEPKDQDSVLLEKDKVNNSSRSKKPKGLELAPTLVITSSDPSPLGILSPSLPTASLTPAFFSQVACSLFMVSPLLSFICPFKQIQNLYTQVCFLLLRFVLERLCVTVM
# Summary of the method: as §1
# ETV1 = ETV1 (Homo sapiens, UniProt P50549 1-477); settings: protein: recombinant; tags: N-terminal GST; dsDNA, one strand shown
# Summary of the method: as §1
# ERF = target: T5, ERF (Homo sapiens, UniProt P50548 1-548); settings: protein: recombinant; tags: N-terminal GST; dsDNA, one strand shown
# T5 sequence: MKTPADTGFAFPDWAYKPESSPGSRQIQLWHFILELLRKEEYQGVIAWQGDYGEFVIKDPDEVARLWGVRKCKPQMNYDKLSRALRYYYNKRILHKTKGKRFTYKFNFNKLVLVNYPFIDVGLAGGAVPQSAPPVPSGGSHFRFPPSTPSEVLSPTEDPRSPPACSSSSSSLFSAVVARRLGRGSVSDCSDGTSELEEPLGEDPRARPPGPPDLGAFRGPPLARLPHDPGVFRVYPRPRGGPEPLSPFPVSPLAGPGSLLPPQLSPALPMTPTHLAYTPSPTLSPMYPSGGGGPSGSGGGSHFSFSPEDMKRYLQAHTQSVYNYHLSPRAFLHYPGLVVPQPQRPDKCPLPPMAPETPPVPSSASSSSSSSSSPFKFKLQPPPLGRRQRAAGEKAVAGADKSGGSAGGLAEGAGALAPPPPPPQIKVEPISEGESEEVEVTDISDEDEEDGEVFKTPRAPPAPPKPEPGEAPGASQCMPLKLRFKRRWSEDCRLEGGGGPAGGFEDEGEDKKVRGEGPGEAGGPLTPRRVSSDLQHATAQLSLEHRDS
# Summary of the method: as §1
# ETV3L = target: T6, ETV3L (Homo sapiens, UniProt Q6ZN32 1-361); settings: protein: recombinant; tags: N-terminal GST; dsDNA, one strand shown
# T6 sequence: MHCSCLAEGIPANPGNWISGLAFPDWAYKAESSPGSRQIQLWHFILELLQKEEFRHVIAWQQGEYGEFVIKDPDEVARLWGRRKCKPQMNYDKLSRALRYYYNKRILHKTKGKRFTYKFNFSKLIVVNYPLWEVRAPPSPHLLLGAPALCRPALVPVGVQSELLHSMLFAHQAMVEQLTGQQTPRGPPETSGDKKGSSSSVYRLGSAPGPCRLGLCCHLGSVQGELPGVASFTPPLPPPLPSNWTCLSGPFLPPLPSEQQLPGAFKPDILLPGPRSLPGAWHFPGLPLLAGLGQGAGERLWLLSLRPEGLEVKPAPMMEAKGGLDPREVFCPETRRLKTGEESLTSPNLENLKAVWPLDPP
# Summary of the method: as §1
# ETS2 = target: T7, ETS2 (Homo sapiens, UniProt P15036 1-469); settings: protein: recombinant; tags: N-terminal GST; dsDNA, one strand shown
# T7 sequence: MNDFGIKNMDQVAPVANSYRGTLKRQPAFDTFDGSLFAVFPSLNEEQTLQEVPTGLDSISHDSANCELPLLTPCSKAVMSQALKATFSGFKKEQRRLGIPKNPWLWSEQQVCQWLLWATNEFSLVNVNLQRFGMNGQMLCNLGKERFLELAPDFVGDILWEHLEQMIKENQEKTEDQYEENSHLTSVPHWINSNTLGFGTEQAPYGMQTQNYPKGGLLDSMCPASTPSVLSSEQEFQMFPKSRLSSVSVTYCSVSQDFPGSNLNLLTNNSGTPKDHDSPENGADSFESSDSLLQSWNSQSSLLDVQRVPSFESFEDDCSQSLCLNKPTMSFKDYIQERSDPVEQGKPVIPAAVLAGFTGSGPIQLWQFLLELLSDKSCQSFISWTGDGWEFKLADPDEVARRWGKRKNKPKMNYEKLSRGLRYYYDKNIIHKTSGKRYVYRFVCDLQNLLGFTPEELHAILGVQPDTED
# Summary of the method: as §1
# HSF1 = HSF1 (Homo sapiens, UniProt Q00613 1-529); settings: protein: recombinant; tags: N-terminal GST; chain copies: 3; dsDNA, one strand shown
# Summary of the method: as §1
# EHF = target: T8, EHF (Homo sapiens, UniProt Q9NZC4 1-300); settings: protein: recombinant; tags: N-terminal GST; dsDNA, one strand shown
# T8 sequence: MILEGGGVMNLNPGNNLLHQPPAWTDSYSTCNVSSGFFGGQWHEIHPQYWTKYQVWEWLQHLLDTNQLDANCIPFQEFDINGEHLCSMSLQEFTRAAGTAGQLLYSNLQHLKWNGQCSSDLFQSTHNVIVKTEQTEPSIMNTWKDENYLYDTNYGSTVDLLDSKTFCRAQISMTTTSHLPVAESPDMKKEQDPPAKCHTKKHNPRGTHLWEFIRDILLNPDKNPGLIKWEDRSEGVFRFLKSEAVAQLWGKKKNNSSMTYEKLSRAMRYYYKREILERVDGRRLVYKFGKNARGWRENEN
# Summary of the method: as §1
# ELF3 = target: T9, ELF3 (Homo sapiens, UniProt P78545 1-371); settings: protein: recombinant; tags: N-terminal GST; dsDNA, one strand shown
# T9 sequence: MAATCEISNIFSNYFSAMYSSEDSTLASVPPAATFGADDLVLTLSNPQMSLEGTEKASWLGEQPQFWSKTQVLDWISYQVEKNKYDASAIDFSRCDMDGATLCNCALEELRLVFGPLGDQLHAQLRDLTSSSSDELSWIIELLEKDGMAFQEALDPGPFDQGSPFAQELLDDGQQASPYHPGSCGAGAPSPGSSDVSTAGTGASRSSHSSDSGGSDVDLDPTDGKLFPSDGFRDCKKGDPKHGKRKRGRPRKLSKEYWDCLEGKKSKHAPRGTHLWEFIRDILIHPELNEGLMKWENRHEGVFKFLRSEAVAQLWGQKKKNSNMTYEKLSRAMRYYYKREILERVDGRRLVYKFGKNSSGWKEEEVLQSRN
# Summary of the method: as §1
# Sequence of SPIB (Q01892 whole entry): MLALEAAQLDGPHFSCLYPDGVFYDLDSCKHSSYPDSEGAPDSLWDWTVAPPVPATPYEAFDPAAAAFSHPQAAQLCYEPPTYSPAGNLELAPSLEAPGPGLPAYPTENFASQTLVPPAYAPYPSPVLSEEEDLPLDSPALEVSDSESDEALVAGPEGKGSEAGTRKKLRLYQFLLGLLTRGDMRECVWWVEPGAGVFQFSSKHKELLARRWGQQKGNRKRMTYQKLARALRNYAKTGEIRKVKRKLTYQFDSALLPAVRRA
# Sequence of ETV1 (P50549 whole entry): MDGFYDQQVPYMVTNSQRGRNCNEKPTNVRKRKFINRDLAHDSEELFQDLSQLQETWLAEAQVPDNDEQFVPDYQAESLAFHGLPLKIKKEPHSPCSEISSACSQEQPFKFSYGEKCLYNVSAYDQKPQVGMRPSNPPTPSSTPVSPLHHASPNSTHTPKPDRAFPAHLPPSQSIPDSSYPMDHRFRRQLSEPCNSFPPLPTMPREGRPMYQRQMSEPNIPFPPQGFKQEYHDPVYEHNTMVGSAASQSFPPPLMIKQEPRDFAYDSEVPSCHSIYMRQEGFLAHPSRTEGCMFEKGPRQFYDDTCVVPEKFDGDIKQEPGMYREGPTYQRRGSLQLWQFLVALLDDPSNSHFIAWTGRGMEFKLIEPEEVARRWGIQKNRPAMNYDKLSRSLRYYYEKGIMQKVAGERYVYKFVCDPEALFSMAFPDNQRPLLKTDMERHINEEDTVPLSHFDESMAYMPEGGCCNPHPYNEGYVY
# Sequence of ELF1 (P32519 whole entry): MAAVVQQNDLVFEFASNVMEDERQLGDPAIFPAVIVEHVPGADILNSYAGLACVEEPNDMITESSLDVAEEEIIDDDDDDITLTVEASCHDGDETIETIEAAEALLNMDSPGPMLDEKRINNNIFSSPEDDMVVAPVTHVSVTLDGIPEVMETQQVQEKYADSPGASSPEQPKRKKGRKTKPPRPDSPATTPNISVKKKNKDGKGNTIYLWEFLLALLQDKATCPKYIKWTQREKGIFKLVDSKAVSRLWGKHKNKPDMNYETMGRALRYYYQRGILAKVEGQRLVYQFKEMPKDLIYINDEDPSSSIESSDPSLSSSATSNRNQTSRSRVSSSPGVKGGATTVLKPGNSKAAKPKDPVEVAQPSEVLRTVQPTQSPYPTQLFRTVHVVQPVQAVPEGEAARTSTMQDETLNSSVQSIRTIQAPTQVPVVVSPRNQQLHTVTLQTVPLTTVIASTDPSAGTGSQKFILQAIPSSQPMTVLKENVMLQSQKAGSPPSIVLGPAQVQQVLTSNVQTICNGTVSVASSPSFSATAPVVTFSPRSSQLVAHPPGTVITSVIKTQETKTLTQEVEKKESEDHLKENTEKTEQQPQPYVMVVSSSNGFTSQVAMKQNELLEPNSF
# Sequence of HSF1 (Q00613 whole entry): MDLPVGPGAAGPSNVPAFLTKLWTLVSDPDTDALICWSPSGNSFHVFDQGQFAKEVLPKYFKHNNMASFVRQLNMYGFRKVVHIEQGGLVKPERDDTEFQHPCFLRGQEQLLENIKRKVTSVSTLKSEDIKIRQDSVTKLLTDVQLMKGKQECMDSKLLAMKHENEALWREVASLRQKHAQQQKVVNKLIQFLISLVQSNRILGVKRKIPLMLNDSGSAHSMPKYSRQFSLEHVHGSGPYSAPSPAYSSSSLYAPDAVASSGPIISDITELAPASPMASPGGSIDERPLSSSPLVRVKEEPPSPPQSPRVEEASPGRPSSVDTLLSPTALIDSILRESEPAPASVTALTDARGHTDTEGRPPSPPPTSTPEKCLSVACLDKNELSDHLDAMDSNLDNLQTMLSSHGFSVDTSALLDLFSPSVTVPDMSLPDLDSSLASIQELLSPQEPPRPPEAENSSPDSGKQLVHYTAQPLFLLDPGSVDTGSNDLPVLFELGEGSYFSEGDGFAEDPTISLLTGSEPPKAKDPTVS
sequence,measurement,setting,value
CGGGCT,binding signal,FLI1,"1.05 fold enrichment (6-mer frequency, TF over GST control)"
same,binding signal,GABPA,"1.05 fold enrichment (6-mer frequency, TF over GST control)"
same,binding signal,ELF1,"1.04 fold enrichment (6-mer frequency, TF over GST control)"
same,binding signal,SPIB,"1.13 fold enrichment (6-mer frequency, TF over GST control)"
same,binding signal,ELK3,"1.14 fold enrichment (6-mer frequency, TF over GST control)"
same,binding signal,ELK4,"1.18 fold enrichment (6-mer frequency, TF over GST control)"
same,binding signal,ETV1,"1.07 fold enrichment (6-mer frequency, TF over GST control)"
same,binding signal,ERF,"1.05 fold enrichment (6-mer frequency, TF over GST control)"
same,binding signal,ETV3L,"1.01 fold enrichment (6-mer frequency, TF over GST control)"
same,binding signal,ETS2,"1.07 fold enrichment (6-mer frequency, TF over GST control)"
ACGAGA,binding signal,HSF1,"1.14 fold enrichment (6-mer frequency, TF over GST control)"
GACGTT,binding signal,FLI1,"1.05 fold enrichment (6-mer frequency, TF over GST control)"
ACGTCA,binding signal,FLI1,"1.01 fold enrichment (6-mer frequency, TF over GST control)"
same,binding signal,EHF,"1.01 fold enrichment (6-mer frequency, TF over GST control)"
same,binding signal,SPIB,"1.09 fold enrichment (6-mer frequency, TF over GST control)"
same,binding signal,ELF3,"1.03 fold enrichment (6-mer frequency, TF over GST control)"
same,binding signal,ETV1,"1.05 fold enrichment (6-mer frequency, TF over GST control)"
